# Bioassay records: PubChem BioAssay, National Center for Advancing Translational Sciences (NCATS)
# Only a selection was taken, and hits are over-represented in it overall.
# Shiga toxin inh = inhibitors of Shiga toxin in Vero cells; hit rate 9.2% among 290,000; AID 2315; inhibition, % at 38.7 µM; Vero cells, Shiga toxin protein synthesis inhibition reporter; in the data active means inhibition mostly above about 28%, no sharp cut-off; inactive means mostly below about 43%
# LmPK inh = inhibitors of Leishmania mexicana pyruvate kinase; Q27686; purified LmPK, Kinase-Glo ATP luminescence, 1 h; Potency, µM (doses to about 57.5 µM), hits mostly inhibitors; hit rate 0.37% among 290,000; active means well fitted curve in the direction sought with a large enough effect; inconclusive means small, poorly fitted or top-dose-only effect, or another doubt; inactive means no such curve, though single readings can be large; an effect the other way counts as inactive or inconclusive
# Target sequence (Q27686 whole entry, looked up): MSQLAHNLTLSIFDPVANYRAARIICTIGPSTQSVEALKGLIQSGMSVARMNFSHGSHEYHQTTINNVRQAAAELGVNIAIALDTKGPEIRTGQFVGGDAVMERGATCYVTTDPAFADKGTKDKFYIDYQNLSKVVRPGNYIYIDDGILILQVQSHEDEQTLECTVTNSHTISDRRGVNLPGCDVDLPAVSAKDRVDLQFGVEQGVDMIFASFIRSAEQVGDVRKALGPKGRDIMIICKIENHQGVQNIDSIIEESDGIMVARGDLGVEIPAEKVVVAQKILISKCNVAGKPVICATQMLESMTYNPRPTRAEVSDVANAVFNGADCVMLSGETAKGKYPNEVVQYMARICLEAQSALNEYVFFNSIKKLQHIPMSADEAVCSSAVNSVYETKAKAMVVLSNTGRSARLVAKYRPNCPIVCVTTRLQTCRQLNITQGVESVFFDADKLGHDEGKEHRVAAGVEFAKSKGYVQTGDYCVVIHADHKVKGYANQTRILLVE
#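 Purified LmPK (0.1 nM) with 0.5 mM PEP and 0.1 mM ADP in imidazole buffer pH 7.2 with MgCl2/KCl, 1 h at room temperature. ATP formed was read by luciferase luminescence and normalized to no-enzyme and uninhibited controls.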
# SARS PLpro yeast = SARS-CoV PLP inhibition in yeast | S. cerevisiae expressing SARS-CoV PLpro, growth rescue | Potency, µM (doses to about 32.9 µM), most hits filed as activators | hit rate 0.19% among 330,000 | AID 485353; further: nearly all actives have a fitted effect of over 55% in size
# Tb PYK inh = inhibitors of Trypanosoma brucei pyruvate kinase; Q57TT1; TbPYK enzyme, Kinase-Glo Plus ATP luminescence, 45 min; Potency, µM (titrated, usually from 76.8 µM), most hits filed as inhibitors; hit rate 0.12% among 410,000; active means well fitted curve in the direction sought with a large enough effect; inconclusive means small, poorly fitted or top-dose-only effect, or another doubt; inactive means no such curve, though single readings can be large; an effect the other way counts as inactive or inconclusive; further: nearly all actives have a fitted effect of over 50% in size
#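 Activity of T. brucei pyruvate kinase was followed by Kinase-Glo Plus luminescence after the enzyme reacted 45 min at room temperature with 130 uM ADP (final) and substrate. Test compounds were added before ADP at multiple concentrations.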
# NS1 inh = influenza NS1 inhibition | hit rate 0.4% among 270,000 | Potency, µM (series often up to 46.1 µM); further: actives are rising curves; nearly all actives have a fitted effect of over 50% in size
#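 Compounds were scored for reversing the slow growth caused by influenza A NS1 in S. cerevisiae, measured by optical density at 600 nm. Assay medium contained 2% galactose at pH 6.0; NS1-free yeast of the same strain were the positive control.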
# CHX counter = affects cycloheximide protein synthesis inhibition readout, counter-screen | max response, % | cell reporter, cycloheximide protein synthesis inhibition counterscreen | AID 2314 | hit rate 12% among 300,000; in the data active means max response mostly above about 13%, no sharp cut-off; inactive means mostly below about 14%; further: read at 38.3 µM for the half of the compounds with a filed dose
# Numbers stand for hits; - = inactive; ? = inconclusive; . = no result shown; [ ] = remark or other dose. Unless noted, the call rests on the fitted dose curve.
SMILES,Shiga toxin inh,LmPK inh,SARS PLpro yeast,Tb PYK inh,NS1 inh,CHX counter
Cc1ccc(-n2ncc3c(NNC(=O)c4ccco4)ncnc32)cc1C,56,-,-,-,-,25
CN(C)C(=O)c1nc2ccccc2s1,73.9,-,-,-,-,28.3
CCOC(=O)c1ccc(N2C(=O)c3[nH]nc(-c4ccccc4)c3C2c2cccs2)cc1 (centres undefined),.,.,.,-,.,.
Cc1ccc(OCC(=O)N/N=C\c2cccn2C)c([N+](=O)[O-])c1,42,-,-,-,-,32
COc1cccc(CNC(=O)CCC2CCCN(C(=O)c3ccc(OC)o3)C2)c1 (centres undefined),59.9,-,-,-,-,22.3
COc1ccc(CCNS(=O)(=O)c2cc(-c3cc(C)no3)ccc2OC)cc1OC,.,.,.,-[15.4 µM],.,.
O=C(NCCC1=CCCCC1)c1cc(-c2ccccn2)nc2ccccc12,-,-,-,-,.,-
CC(O)CNCCCCOc1ccc(OCc2ccccc2)cc1 (centres undefined),74.8,-,-,-,-,23.9
COc1cc2c(cc1NC(=O)c1cccnc1)CCCC2,-,-,-,-,-,19.9
Cc1cc(Cn2nnc(-c3ccc(Br)cc3)n2)cc(C)c1O,.,.,-,-,.,.
CN(C)c1ccc(/C=N/NC(=O)c2ccco2)cc1,-,16µM,-,-,-,41
Clc1ccc(N/N=C/c2cccnc2)cc1,30,-,-,-,-,-
O=C(c1csnn1)N1CCC2(CC1)CN(c1ccncc1)C2,.,.,.,-,.,.
Cn1nccc1C(=O)Nc1ccc2c(c1)OCCO2,96,16µM,-,-,-,43
CCOC(=O)C1CCN(C(=O)C(=O)N2CCC(C(=O)OCC)CC2)CC1,-,-,-,-,-,-
O=C(N/N=C/c1cccc(OC(=O)N2CCOCC2)c1)c1cccs1,-,-,-,-,-,26.7
CCOC(=O)c1cc(-c2ccco2)nn1-c1ccc(C)cc1,-,-,-,-,-,-
CCN(CC)C(=O)c1cc2sc3ccccc3c2s1,106,-,-,-,-,71
CCOC(=O)CCCNC(=O)N1CCc2nc(COc3ccccc3)c3c(c2C1)CO[C@@H](C)C3,.,-[11.5 µM],.,.,.,.
Cc1csc(NC(=O)CSc2nnc(-c3ccccc3)o2)n1,52,-,-,-,-,28
Cc1ccn(-c2n[nH]c(C)c2[N+](=O)[O-])n1,-,-,-,-,-,-
C(=N\Nc1ccc(-n2ccnc2)nn1)/c1ccccc1,-,-,-,-,-,-
COCCN1Cc2cccc(C(=O)Nc3ccc(C(=O)OC)cc3)c2C1=O,.,.,.,-,.,.
O=C(NC1CCS(=O)(=O)C1)c1ccc(-c2ccc(Br)cc2)o1 (centres undefined),-,-,-,-,-,19
O=C(NCc1ccccc1)c1cc(C2CCCN(C(=O)CCCc3ccccc3)C2)on1 (centres undefined),.,.,.,-,.,.
SMILES,Shiga toxin inh,LmPK inh,SARS PLpro yeast,Tb PYK inh,NS1 inh,CHX counter
CCN1CCN(c2cc(C)c3cc(NC(=S)N4CCCC(C)C4)ccc3n2)CC1 (centres undefined),62,-,-,-,-,33
O=C(N/N=C/c1ccc2c(c1)OCO2)c1ccc(Br)o1,138.9,?,-,-,-,81.4
C=CCN(CC=C)CCOc1cc(C)ccc1[N+](=O)[O-],40,-,-,-,.,18
CC/C(=N\NC(=O)c1c(-c2ccccc2)noc1C)c1ccc(C)o1,-,-,-,-,-,-
Cc1nc2c(ccc3nc(NC(=O)Cc4ccccc4)sc32)s1,35.7,-,-,-,-,35.9
CCOC(=O)c1sc(=NC(=O)c2ccc(Cl)s2)n(C)c1C,59,-,-,-,-,31
Cc1occc1C(=O)Nc1ccccc1C#N,-,-,-,-,-,-
O=C(Nc1cccc(NC(=O)c2cccs2)c1)c1ccc([N+](=O)[O-])o1,-,-,-,-,-,13
CC(C)n1nnnc1SCC(=O)Nc1ccc2c(c1)OCCO2,117.4,-,-,.,-,56.9
S=C(Nc1ccc(Br)cc1)NC1CCCCC1,67,-,-,-,-,51
COc1cc(SC)ccc1C(=O)Nc1ccccc1C#N,91,-,-,-,-,37
CC1C(=O)C(=O)C=CN1C (centres undefined),.,.,.,-,.,.
Cc1nc(CSc2ccc(Br)cc2)cs1,49,-,-,-,-,23
COc1cccc(C(=O)Oc2ccc(/C=N/Nc3ccc(C(=O)O)cc3)cc2OC)c1,.,-,-,-,-,32.7
CC1=C(C#N)C(=O)NC1(C)O (centres undefined),.,.,.,-,.,.
Cc1cnc(NS(=O)(=O)c2ccc(N)cc2)nc1-c1ccccc1O,.,.,.,-,.,.
Cc1cccc(NC(=O)CN2C(=O)N/C(=C\c3ccc(-c4cccc(C(=O)O)c4)o3)C2=O)c1,174.4,-,-,-,-,54.4
N#Cc1c(N)n(-c2cccc(Cl)c2)c2nc3ccccc3nc12,.,.,.,-,.,.
COc1ccc(NC(=O)N2CCCC3(CCN(C(=O)c4cccn4C)CC3)C2)cc1,.,.,.,-,.,.
O=C(Nc1ccccc1)C1=C[C@@H](c2ccc(Br)cc2)C[C@@H](OCCCCO)O1,86,-,-,-,-,52
COc1cccc(-c2nc(SCC(=O)Nc3ccc4c(c3)OCO4)c(-c3ccccc3)[nH]2)c1,.,.,.,-,.,.
O=C(Oc1ccc(-c2cnc3ccccc3n2)cc1)c1cccc([N+](=O)[O-])c1,41,-,-,-,-,26
CCN(CC)c1ccc(C(=O)NN)cc1,-,-,-,-,.,-
CCOc1ccccc1NC(=O)n1ncc2c(C)cccc21,-,-,-,-,-,-
Cc1cc(C)nc(/N=C(\N)N2CCc3ccccc32)n1,88,-,-,-,-,33
SMILES,Shiga toxin inh,LmPK inh,SARS PLpro yeast,Tb PYK inh,NS1 inh,CHX counter
CCC(C)(C)n1nnnc1C(c1ccccc1F)N1CCN(C(=O)c2ccco2)CC1 (centres undefined),-,-,-,-,-,-
COC(=O)c1ccc(COC(=O)c2cc3ccccc3oc2=O)cc1,-,-,-,-,-,11
N/C(CS(=O)(=O)c1ccccn1)=N\OC(=O)c1ccccc1Cl,57.5,-,-,-,-,39.6
C[N+](C)(C)c1cc2c(nn1)Nc1ccccc1S2,.,.,.,.,-,.
COc1ccc(-c2nn(-c3ccccc3)cc2/C=C/C(=O)O)cc1[N+](=O)[O-],-,-,-,-,-,13.2
COc1ccc(S(=O)(=O)N2CCCCC2c2cc(C(=O)NCc3cccnc3)no2)cc1 (centres undefined),.,.,.,-,.,.
O=c1c2ccccc2nc(COc2ccccc2)n1/N=C/c1ccco1,69,-,-,-,-,35
O=C(/C=C/c1ccc(Cl)cc1)Nc1ccc(N2CCOCC2)cc1,-,-,-,-,-,-
CN1C(=O)CON=C1c1cccc2ccccc12,.,.,.,-,.,.
Cc1cc(OCC(=O)OCC(=O)NC2CCS(=O)(=O)C2)ccc1Cl (centres undefined),.,.,.,-,.,.
CCN[C@H]1CN(CCCOC)S(=O)(=O)c2sc(S(N)(=O)=O)cc21,.,.,-,-,.,.
